Compound activity (PubChem)
Sampled rows, rich in hits. Any-hit rate of the full collection: about 10%.
HEK cytotox: Cytotoxic Profiling in HEK 293 Cell Line of Diverse Libraries Using Quantitative High-Throughput Screening. Potency, µM (top dose mostly 115 µM), for inactives: at the top dose activity change, negative = cytotoxicity, usual class: inhibitors. actives 6.6% (n = 94,000). HEK 293 viability, ATP luminescence (CellTiter-Glo), 48-72 h. AID 1345083, 2018; further: nearly all actives have a fitted effect of over 60% in size
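HEK 293 seeded at 250 cells/well receive compound via pintool. After 48 or 72 hr at 37 degree Celsius, 5% CO2 and 95% humidity, CellTiter-Glo is dispensed and luminescence read following 10 min at room temperature.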
GPT2 inh: Primary qHTS assay for inhibitors of Glutamate pyruvate transaminase 2 (GPT2); Alanine aminotransferase 2 (Homo sapiens), Q8TD30; Potency, µM (highest dose often 57.7 µM), without a hit: at the highest dose activity change, negative = inhibition, most hits filed as inhibitors; actives 0.25% (n = 100,000); Recombinant GPT2, coupled pyruvate oxidase/HRP Amplex Red fluorescence; further: nearly all actives have a fitted effect of over 60% in size
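Fluorescence read-out: pyruvate from GPT2 turnover coupled to pyruvate oxidase, HRP and Amplex Red (0.2mM ThPP, 0.2U/mL PO and HRP, 50uM Amplex final). Substrates 250uM a-KG, 2mM L-alanine; enzyme 10ng/uL; 30 min RT.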
NIH3T3 tox: Cytotoxic Profiling in NIH 3T3 Cell Line of Diverse Libraries Using Quantitative High-Throughput Screening; NIH 3T3 viability, CellTiter-Glo ATP luminescence, 48-72 h; Potency, µM (titrated, usually from 96.7 µM), for inactives: top-dose activity change, negative = cytotoxicity, actives largely listed as inhibitors; actives 4.3% (n = 94,000); AID 1345082, 2018; further: nearly all actives have a fitted effect of over 55% in size
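NIH 3T3 cells at 400 cells/well received 23 nL of compound by pintool and were incubated 48 or 72 h at 37 °C. Viability was read as ATP-coupled CellTiter-Glo luminescence.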
FLuc inh: Firefly luciferase inhibition profiling of diverse chemical library using quantitative high-throughput screening; Luciferin 4-monooxygenase (Photinus pyralis), P08659; purified P. pyralis luciferase, luminescence, biochemical; Potency, µM (top dose mostly 115 µM), actives largely listed as inhibitors; actives 2.5% (n = 76,000); AID 1347043, 2019; further: nearly all actives have a fitted effect of over 65% in size
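FLuc 10nM, D-luciferin 10uM, ATP 10uM, Mg acetate 10mM, Tris acetate pH 7.5, Tween/BSA; cpd qHTS; enzyme added last; CCD luminescence.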
NPR1 antag: Natriuretic polypeptide receptor (hNpr1) antagonism - Primary qHTS; Atrial natriuretic peptide receptor 1 (Homo sapiens), P16066; HEK293 hNpr1 GloSensor cGMP, ANP-stimulated luminescence; Potency, µM (series often up to 46.3 µM), for inactives: at the top dose activity change, negative = inhibition, hits mostly inhibitors; actives 1.6% (n = 76,000); AID 1347048, 2019; calls by dose curve; further: nearly all actives have a fitted effect of over 60% in size
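Compound pre-incubated 30 min at room temperature on GloSensor-loaded HEK293 cells stably carrying hNpr1 and the pGS-40F cGMP biosensor. Stimulation uses hNppA at 0.1 nM final; luminescence is taken at baseline and 20 min post-agonist.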
Active calls of the source: *; ! = a repeat was not active; [ ] = another dose, or the depositor's remark. Unless noted, the call rests on the fitted dose curve; in most records, active means well fitted curve in the direction sought with a large enough effect; inconclusive means small, poorly fitted or top-dose-only effect, or another doubt; inactive means no such curve, though single readings can be large; an effect the other way counts as inactive or inconclusive. On the % scale 0 is the no-effect control and ±100 the full control effect; potency means the concentration at half of the fitted maximal effect.

O=C(NC1CCCC1)C1CCCCN1Cc1ccc(-c2ccsc2)cc1 (stereo not given) was read as HEK cytotox 25µM*, GPT2 inh 0% and NIH3T3 tox inconclusive.
Screening O=C1CC2(CCN([S+](=O)([O-])c3cccc(C(F)(F)F)c3)CC2)Oc2ccccc21 returned HEK cytotox inconclusive, GPT2 inh inactive, NIH3T3 tox inconclusive, FLuc inh inactive and NPR1 antag 0%.
Screening CCCNC(=O)c1cccc2c1CCN2S(=O)(=O)c1ccc(OC)cc1 returned HEK cytotox inconclusive, GPT2 inh inconclusive, NIH3T3 tox -22%, FLuc inh inactive and NPR1 antag inconclusive.
For COc1ccccc1CN1CCC2(CC1)OC(=O)N(Cc1ccccc1F)C2(C)c1ccccc1 (stereo not given) the results were HEK cytotox 35µM*, GPT2 inh -10%, NIH3T3 tox 28µM*, FLuc inh inactive and NPR1 antag -3%.
Cc1ccc(-c2cc3c(ccn3C(C)C)c(C(=O)NCc3c(C)cc(C)[nH]c3=O)n2)cn1 was read as HEK cytotox inconclusive, GPT2 inh inactive, NIH3T3 tox 79µM*, FLuc inh inconclusive and NPR1 antag 1%[70.6 µM].
For Cc1ccccc1C(=O)NC1CCN(Cc2cccc(-c3cccs3)c2)CC1 the results were HEK cytotox inconclusive, GPT2 inh inactive and NIH3T3 tox inconclusive.
For O=C1CCN(Cc2ccncc2)CCCC(C(=O)NCc2cccc(C(F)(F)F)c2)CCN1 (stereo not given) the results were HEK cytotox -6%, GPT2 inh 1%, NIH3T3 tox -10%, FLuc inh inactive and NPR1 antag 0%.
CC(C)CCNC(=O)c1cnc2c(c1)N([S+](=O)([O-])c1cccnc1)CCC2 was read as HEK cytotox 0%[172 µM], GPT2 inh -6%[88.5 µM], NIH3T3 tox inconclusive, FLuc inh inactive and NPR1 antag 0%[70.6 µM].
Screening COc1ccccc1-c1ccc(CN2CCCCC2C(=O)N2CCC(c3ccccc3)CC2)cc1 (stereo not given) returned HEK cytotox 25µM*! and NIH3T3 tox 40µM*.
CCOc1ccccc1C(=O)NC1CCCN(c2cc(-c3ccc(F)cc3)[nH]n2)C1 (stereo not given) was read as HEK cytotox 40µM*, GPT2 inh -23%, NIH3T3 tox 32µM*, FLuc inh inactive and NPR1 antag -19%.
COc1ccc(-c2nnc(C[C@@H]3C[C@@H](C(C)C)[C@H](CN(C)CCc4ccccn4)C=C3C)o2)cc1 was read as HEK cytotox 22µM*, GPT2 inh inconclusive, NIH3T3 tox 35µM*, FLuc inh inactive and NPR1 antag -8%.
`CC(C)Cn1c(=O)c(C(=O)NCc2ccc(C(F)(F)F)cc2)nc2cccnc21` gave HEK cytotox -16%, GPT2 inh -9% and NIH3T3 tox -15%.
O=C(c1cc(-c2cccc(C(F)(F)F)c2)c2nncn2n1)N1CCC(c2ccccc2)CC1 was read as HEK cytotox 25µM*, GPT2 inh -24% and NIH3T3 tox inconclusive.
COc1ccccc1-c1ccc(C(=O)N2CCC(C(=O)NCc3ccccc3)CC2)cc1 was read as HEK cytotox inconclusive, GPT2 inh -5% and NIH3T3 tox inconclusive.
CC(=O)Nc1ccc(CN2CCN(c3cc(Cl)ncn3)C(=O)C2)cc1 was read as HEK cytotox 10µM*, GPT2 inh inactive, NIH3T3 tox 35µM*, FLuc inh inactive and NPR1 antag 22%.
Screening FC(F)(F)c1cccc(Nc2cnc3ccc(N4CCOCC4)nn23)c1 returned HEK cytotox 89µM*, GPT2 inh inconclusive, NIH3T3 tox inconclusive, FLuc inh inactive and NPR1 antag inconclusive.
`CCc1nc(-c2ccc(OC3CCN(CCc4ccccc4)C3)cc2)no1` (stereo not given) gave HEK cytotox inconclusive, GPT2 inh inactive, NIH3T3 tox inconclusive, FLuc inh inconclusive and NPR1 antag -12%.
For COC(=O)CNC(=O)c1nc(-c2ccc(Cl)nc2)c2ccccn12 the results were HEK cytotox 3%, GPT2 inh -7% and NIH3T3 tox inconclusive.
O=C(CN1C(=O)C(c2ccccc2)=NC12CCCCC2)NC1CCCC1 was read as HEK cytotox 28µM*, GPT2 inh inactive, NIH3T3 tox inconclusive, FLuc inh inactive and NPR1 antag -1%.
Screening Cc1ccc(Cl)cc1NC(=O)NCC1CCOCC1 returned HEK cytotox 5%, GPT2 inh inactive, NIH3T3 tox inactive, FLuc inh inactive and NPR1 antag 3%.
For COc1ccccc1-c1[nH]nc2ncc(-c3ccccc3F)nc12 the results were HEK cytotox inconclusive, GPT2 inh 0%[88.5 µM], NIH3T3 tox 35µM*, FLuc inh inactive and NPR1 antag -24%[70.6 µM].
COCCNc1cc2c(cn1)CN(Cc1ccccc1)CCN2 was read as HEK cytotox inconclusive, GPT2 inh 3%[88.5 µM], NIH3T3 tox inconclusive, FLuc inh inconclusive and NPR1 antag -3%[70.6 µM].
Screening COc1cc(CNC(=O)CCC2CCN(C(=O)c3ccccc3F)CC2)cc(OC)c1 returned HEK cytotox 4%, GPT2 inh -7%, NIH3T3 tox -8%, FLuc inh inactive and NPR1 antag 0%.
For Cc1cccc(C2c3cc(OCc4nc(C(=O)NCC5CC5)co4)ccc3CCN2C(=O)C2CC2)c1 (stereo not given) the results were HEK cytotox inconclusive, GPT2 inh -25%, NIH3T3 tox inconclusive, FLuc inh inactive and NPR1 antag inconclusive.
COc1ccc(CN2CCC3(C2)C(=NC2CCCC2)NC(=O)N3c2cc(F)cc(F)c2)cc1 (stereo not given) was read as HEK cytotox inconclusive, GPT2 inh inactive and NIH3T3 tox inconclusive.
For O=C(Nc1cccc(-c2ccc(N3CCCC3)nn2)c1)Nc1cc(F)ccc1F the results were HEK cytotox inconclusive, GPT2 inh inconclusive, NIH3T3 tox inconclusive, FLuc inh 5µM* and NPR1 antag inconclusive.
